Inconclusive results are not listed. Calls of active or inactive are those of the source. The calls were made as follows, unless noted: active = hit-call score of the fitted dose curve at least 0.9, where 1 is the maximum; inconclusive = response in the unintended direction; inactive = score below 0.9.
Experiments:
[1] = system: rat Monoamine Oxidase, MAO-A, Central (MAOAC), gene 29253; assay: NVS_ENZ_rMAOAC: NovaScreen (NVS) Enzymatic Assay for rat Monoamine Oxidase, MAO-A, Central (MAOAC) (AID 2283243);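 also: potency refers to inhibition seen as signal drop below DMSO baseline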
Procedure, shortened: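 Scintillation read-out of MAO-A activity in rat brain lysate, 1.5 h post-dosing. Primary single-concentration screen: 25 uM, duplicate; actives re-tested in concentration series. DMSO = negative control/baseline.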

[2] = target: rat Acetylcholinesterase (AChE), Ache (gene 83817) (UniProt P37136); assay: NVS_ENZ_rAChE: NovaScreen (NVS) Enzymatic Assay for rat Acetylcholinesterase (AChE) (AID 2283233)
Procedure, shortened: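 Compounds first screened at 25 uM in duplicate, then those passing threshold tested in concentration series up to 50 uM, against AChE from rat brain membranes. Enzyme activity read by absorbance at 0.33 h; inhibition scored versus DMSO.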

[3] = target: bovine Gamma-Aminobutyric Acid Type A Receptor BDZ, alpha 1 site (GABARa1), GABRA1 (gene 780973) (UniProt P08219); assay: NVS_LGIC_bGABARa1: NovaScreen (NVS) Ligand-Gated Ion Channel Assay for bovine Gamma-Aminobutyric Acid Type A Receptor BDZ, alpha 1 site (GABARa1) (AID 2283321)
Procedure, shortened: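 Bovine cortex membrane preparation, benzodiazepine site on GABA-A alpha1; specific radioligand displacement read after 0.75 h by filtration and scintillation. Screen at 25 uM, then singleton titrations up to 50 uM; DMSO baseline.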

[4] = target: rat Gamma-Aminobutyric Acid Type A Receptor BDZ, alpha 6 site (GABARa6), Gabra6 (gene 29708) (UniProt P30191); assay: NVS_LGIC_rGABARa6: NovaScreen (NVS) Ligand-Gated Ion Channel Assay for rat Gamma-Aminobutyric Acid Type A Receptor BDZ, alpha 6 site (GABARa6) (AID 2283339)
Procedure, shortened: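 Actives from a 25 uM duplicate screen were retested in concentration series (max 50 uM). Specific radioligand displacement from rat cerebellar membranes was counted by filter-based scintillation at 1 h; DMSO served as baseline.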

[5] = target: rat Monoamine Oxidase, MAO-B, Central (MAOBC), Maob (gene 25750) (UniProt P19643); assay: NVS_ENZ_rMAOBC: NovaScreen (NVS) Enzymatic Assay for rat Monoamine Oxidase, MAO-B, Central (MAOBC) (AID 2283238)
Procedure, shortened: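 Actives from a duplicate 25 uM screen went on to singleton concentration-response with a 50 uM maximum. Enzyme source was rat brain tissue MAO-B, assayed cell-free. Radiolabelled product was counted by scintillation 1.17 h post-dose, with signal loss relative to DMSO.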

[6] = target: Bile acid receptor (Homo sapiens) (UniProt Q96RI1); assay: NVS_NR_hFXR_Agonist: NovaScreen (NVS) Nuclear Receptor Binding Assay for human Farnesoid X Receptor Agonism (FXR) (AID 2283347)
Procedure, shortened: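 Agonist-mode FXR assay read by time-resolved FRET 1 h after compound addition, using isolated human receptor protein without cells. Duplicate 25 uM single-point primary screen, concentration series for confirmed actives; DMSO as baseline.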

[7] = CCTE_Harrill_HTTr_Apoptosis_PRF_DMEM_12hr: (Pilot) CCTE's 12-hour Apoptosis Assessment for the High-Throughput Transcriptomics (HTTr) Platform, in MCF-7 cells cultured in phenol red-free DMEM + 10% charcoal-stripped fetal bovine serum, Harrill Lab (AID 2283985; active = hit-call score of the fitted dose curve at least 0.9, where 1 is the maximum; inactive = score below 0.9)
Procedure, shortened: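 Caspase-3/7 activity by CellEvent Green high content imaging after 12 h compound exposure (eight concentrations) in MCF-7 grown in phenol red-free DMEM plus 10% charcoal-stripped serum; DMSO as baseline.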

[8] = target: rat Monoamine Oxidase, MAO-B, Peripheral (MAOBP), Maob (gene 25750) (UniProt P19643); assay: NVS_ENZ_rMAOBP: NovaScreen (NVS) Enzymatic Assay for rat Monoamine Oxidase, MAO-B, Peripheral (MAOBP) (AID 2283242)
[9] = system: rat Monoamine Oxidase, MAO-A, Peripheral (MAOAP), gene 29253; assay: NVS_ENZ_rMAOAP: NovaScreen (NVS) Enzymatic Assay for rat Monoamine Oxidase, MAO-A, Peripheral (MAOAP) (AID 2283237)
Procedure, shortened: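 Scintillation counting tracked MAO-A activity in a cell-free rat liver mitochondrial membrane prep, read 1.17 hours after compound addition. Single-point duplicate testing at 25 uM preceded concentration-response follow-up; activity was fitted relative to DMSO.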

[10] = target: Norway rat Vesicular Monoamine Transporter (VMAT2), neurotransmitter transporter, Slc18a2 (gene 25549) (UniProt Q01827); assay: NVS_TR_rVMAT2: NovaScreen (NVS) Transporter Assay for Norway rat Vesicular Monoamine Transporter (VMAT2), neurotransmitter transporter (AID 2283376);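 also: actives lower the bound radioligand signal below the DMSO level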
Procedure, shortened: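 Using rat forebrain membranes, specific radioligand binding to VMAT2 was measured by filtration and scintillation counting after 1 hour. Chemicals screened at 25 uM in duplicate, actives retested in concentration series, DMSO baseline.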

[11] = target: rat Corticotropin Releasing Factor Receptor (CRF), Crhr1 (gene 58959) (UniProt P35353); assay: NVS_GPCR_rCRF: NovaScreen (NVS) G Protein-Coupled Receptor Assay for rat Corticotropin Releasing Factor Receptor (CRF) (AID 2283300)
Procedure, shortened: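 Single-concentration (25 uM, duplicate) radioligand binding on rat cortical membrane preparations, counted by scintillation after 2 h. Activity scored as signal loss relative to DMSO negative control.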

[12] = target: Voltage-dependent N-type calcium channel subunit alpha-1B (Rattus norvegicus) (UniProt Q02294); assay: NVS_IC_rCaChN: NovaScreen (NVS) Ion Channel Assay for rat Calcium Channel, Type N (CaChN) (AID 2283317)
[13] = target: human Neonicotinoid receptor (NNR), CHRNA2 (gene 1135) (UniProt Q15822); assay: NVS_LGIC_hNNR_NBungSens: NovaScreen (NVS) Ligand-Gated Ion Channel Assay for human Neonicotinoid receptor (NNR) (AID 2283313)
Procedure, shortened: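 Compounds first screened in duplicate at 25 uM, then actives re-tested in single-replicate dose series up to 50 uM. Binding measured as displacement of specific radioligand from neuroblastoma membrane receptors after 2 h, scintillation read on filters.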

[14] = TOX21_TRB_BLA_Agonist_Followup_viability: Viability Assessment in the Tox21 Thyroid Hormone Receptor beta Agonism Beta-lactamase (BLA) Follow-Up Assay (AID 2283956)
Procedure, shortened: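 Viability was read as CellTiter-Glo luminescence in the same wells as the TRb-bla agonist read-out. HEK293T GAL4-TRb LBD cells were treated for 18 h (37C, 5% CO2) at 11 concentrations in triplicate. Fits were bidirectional versus DMSO baseline.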

Chain of rat Monoamine Oxidase, MAO-B, Central (MAOBC), Maob (gene 25750) (P19643 whole entry, looked up): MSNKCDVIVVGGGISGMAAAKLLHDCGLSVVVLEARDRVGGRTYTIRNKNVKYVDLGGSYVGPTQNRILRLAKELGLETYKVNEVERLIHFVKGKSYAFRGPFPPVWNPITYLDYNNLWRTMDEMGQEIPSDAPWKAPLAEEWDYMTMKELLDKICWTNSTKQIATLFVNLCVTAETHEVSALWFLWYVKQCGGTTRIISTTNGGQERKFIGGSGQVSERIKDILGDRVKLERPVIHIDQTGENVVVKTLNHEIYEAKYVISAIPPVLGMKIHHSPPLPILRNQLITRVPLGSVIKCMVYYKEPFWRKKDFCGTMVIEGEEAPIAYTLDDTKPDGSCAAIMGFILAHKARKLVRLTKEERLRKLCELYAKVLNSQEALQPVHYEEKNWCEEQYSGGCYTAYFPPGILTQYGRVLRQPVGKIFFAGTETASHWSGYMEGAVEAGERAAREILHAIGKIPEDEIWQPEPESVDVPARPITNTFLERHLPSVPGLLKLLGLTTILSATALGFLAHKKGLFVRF
Chain of rat Monoamine Oxidase, MAO-B, Peripheral (MAOBP), Maob (gene 25750) (P19643 whole entry, looked up): as above
Chain of rat Acetylcholinesterase (AChE), Ache (gene 83817) (P37136 whole entry, looked up): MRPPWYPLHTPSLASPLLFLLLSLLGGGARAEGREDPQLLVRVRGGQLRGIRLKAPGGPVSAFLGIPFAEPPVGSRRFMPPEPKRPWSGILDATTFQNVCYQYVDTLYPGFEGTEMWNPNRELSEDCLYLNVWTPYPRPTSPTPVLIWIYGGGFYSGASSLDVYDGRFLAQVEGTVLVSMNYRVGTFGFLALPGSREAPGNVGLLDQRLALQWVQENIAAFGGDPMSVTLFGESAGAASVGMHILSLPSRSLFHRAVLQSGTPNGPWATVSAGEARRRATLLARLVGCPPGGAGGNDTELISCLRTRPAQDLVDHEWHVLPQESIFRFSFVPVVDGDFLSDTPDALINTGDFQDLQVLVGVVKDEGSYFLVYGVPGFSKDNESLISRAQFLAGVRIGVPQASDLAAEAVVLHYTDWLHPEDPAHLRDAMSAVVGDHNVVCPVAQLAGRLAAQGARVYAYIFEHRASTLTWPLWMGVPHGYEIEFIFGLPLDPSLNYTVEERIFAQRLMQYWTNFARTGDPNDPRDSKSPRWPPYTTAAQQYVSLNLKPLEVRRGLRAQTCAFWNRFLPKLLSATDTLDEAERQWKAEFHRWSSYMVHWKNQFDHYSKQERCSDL
Chain of bovine Gamma-Aminobutyric Acid Type A Receptor BDZ, alpha 1 site (GABARa1), GABRA1 (gene 780973) (P08219 whole entry, looked up): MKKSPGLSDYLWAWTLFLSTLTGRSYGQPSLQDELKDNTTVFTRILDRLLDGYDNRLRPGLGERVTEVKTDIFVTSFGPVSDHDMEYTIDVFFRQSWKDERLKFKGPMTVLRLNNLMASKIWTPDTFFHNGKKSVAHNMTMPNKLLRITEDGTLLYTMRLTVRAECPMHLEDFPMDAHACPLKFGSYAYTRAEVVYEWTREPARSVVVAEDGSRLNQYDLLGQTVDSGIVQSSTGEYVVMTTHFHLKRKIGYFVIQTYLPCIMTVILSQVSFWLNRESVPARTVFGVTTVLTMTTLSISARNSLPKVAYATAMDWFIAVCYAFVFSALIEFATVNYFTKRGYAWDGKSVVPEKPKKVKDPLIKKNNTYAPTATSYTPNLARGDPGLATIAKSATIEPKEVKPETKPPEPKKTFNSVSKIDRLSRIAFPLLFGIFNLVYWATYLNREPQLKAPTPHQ
Chain of human Neonicotinoid receptor (NNR), CHRNA2 (gene 1135) (Q15822 whole entry, looked up): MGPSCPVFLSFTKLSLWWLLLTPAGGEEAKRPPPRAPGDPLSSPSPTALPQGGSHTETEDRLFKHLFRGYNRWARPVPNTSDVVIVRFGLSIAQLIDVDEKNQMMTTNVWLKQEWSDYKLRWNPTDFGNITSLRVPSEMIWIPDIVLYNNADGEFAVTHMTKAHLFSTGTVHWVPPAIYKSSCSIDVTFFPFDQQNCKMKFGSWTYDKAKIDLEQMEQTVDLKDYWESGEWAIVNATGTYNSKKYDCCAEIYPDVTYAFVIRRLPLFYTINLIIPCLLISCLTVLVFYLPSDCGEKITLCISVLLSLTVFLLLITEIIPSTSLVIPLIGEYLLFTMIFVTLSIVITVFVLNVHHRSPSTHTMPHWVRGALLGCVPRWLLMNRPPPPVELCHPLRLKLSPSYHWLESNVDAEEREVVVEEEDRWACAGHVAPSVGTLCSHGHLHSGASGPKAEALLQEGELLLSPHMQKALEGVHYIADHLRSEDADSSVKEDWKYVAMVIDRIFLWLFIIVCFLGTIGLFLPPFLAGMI
Chain of Bile acid receptor (Homo sapiens) (Q96RI1 whole entry, looked up): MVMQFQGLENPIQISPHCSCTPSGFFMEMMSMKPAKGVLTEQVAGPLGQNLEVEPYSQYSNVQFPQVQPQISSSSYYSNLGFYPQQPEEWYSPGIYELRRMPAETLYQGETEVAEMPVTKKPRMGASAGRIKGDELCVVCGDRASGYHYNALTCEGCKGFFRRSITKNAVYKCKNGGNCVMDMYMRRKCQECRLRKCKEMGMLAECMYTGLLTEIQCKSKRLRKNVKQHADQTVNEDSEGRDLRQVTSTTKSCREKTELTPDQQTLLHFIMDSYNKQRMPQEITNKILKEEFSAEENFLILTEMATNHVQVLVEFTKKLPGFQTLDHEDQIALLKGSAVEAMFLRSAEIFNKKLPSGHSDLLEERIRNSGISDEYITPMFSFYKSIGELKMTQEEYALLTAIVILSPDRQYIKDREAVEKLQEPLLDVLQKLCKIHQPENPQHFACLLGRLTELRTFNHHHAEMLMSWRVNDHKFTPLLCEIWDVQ
Chain of rat Gamma-Aminobutyric Acid Type A Receptor BDZ, alpha 6 site (GABARa6), Gabra6 (gene 29708) (P30191 whole entry, looked up): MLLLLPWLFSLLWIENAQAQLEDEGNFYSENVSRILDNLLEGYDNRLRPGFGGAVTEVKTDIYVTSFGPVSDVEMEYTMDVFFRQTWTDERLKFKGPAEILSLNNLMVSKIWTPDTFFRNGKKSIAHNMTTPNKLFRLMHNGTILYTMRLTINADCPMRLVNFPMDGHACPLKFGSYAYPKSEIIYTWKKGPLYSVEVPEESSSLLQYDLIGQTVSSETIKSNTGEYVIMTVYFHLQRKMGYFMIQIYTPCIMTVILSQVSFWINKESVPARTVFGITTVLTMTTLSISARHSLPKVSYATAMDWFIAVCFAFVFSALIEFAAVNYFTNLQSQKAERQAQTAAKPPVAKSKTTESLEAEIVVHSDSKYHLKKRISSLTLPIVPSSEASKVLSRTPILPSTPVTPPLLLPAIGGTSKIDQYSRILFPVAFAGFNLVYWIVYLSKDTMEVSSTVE
Chain of rat Corticotropin Releasing Factor Receptor (CRF), Crhr1 (gene 58959) (P35353 whole entry, looked up): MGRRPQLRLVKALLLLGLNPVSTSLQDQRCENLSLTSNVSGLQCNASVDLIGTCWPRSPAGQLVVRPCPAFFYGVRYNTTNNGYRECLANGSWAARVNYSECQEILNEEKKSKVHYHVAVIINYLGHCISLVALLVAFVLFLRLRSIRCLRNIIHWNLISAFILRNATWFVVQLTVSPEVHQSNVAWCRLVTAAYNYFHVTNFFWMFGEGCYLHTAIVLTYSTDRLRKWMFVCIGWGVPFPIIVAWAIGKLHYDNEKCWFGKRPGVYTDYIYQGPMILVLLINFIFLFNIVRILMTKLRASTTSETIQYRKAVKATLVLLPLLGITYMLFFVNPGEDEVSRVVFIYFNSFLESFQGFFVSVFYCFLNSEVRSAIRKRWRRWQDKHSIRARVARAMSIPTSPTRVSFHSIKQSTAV
Chain of Norway rat Vesicular Monoamine Transporter (VMAT2), neurotransmitter transporter, Slc18a2 (gene 25549) (Q01827 whole entry, looked up): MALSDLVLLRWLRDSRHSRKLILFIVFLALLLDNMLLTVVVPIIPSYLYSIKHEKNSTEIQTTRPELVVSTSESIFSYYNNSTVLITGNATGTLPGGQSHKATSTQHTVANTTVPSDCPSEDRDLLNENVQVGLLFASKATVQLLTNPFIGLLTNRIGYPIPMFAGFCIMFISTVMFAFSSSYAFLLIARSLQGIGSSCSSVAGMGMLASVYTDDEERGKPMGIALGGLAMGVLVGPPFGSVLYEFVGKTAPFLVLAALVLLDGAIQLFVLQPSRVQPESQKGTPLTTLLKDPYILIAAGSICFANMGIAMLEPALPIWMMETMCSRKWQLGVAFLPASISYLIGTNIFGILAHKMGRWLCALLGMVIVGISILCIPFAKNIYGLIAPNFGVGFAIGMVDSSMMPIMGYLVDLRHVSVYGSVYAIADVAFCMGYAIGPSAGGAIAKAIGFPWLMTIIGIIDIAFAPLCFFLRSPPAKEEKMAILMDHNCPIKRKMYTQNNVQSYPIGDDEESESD

With `O=C1OC2(c3ccccc31)c1cc(I)c(O)c(I)c1Oc1c2cc(I)c(O)c1I` as the molecule, how does the AC50 [1] read?
Its AC50 is 0.828 µM (active).

Which outcome [2] does the source give for `CCn1nc(C)c2c1C(=O)NCC(c1ccc(O)cc1)=N2` here?
The outcome was “inactive”.

And the outcome [3]?
The outcome was “inactive”.

And the outcome [4]?
The outcome was “inactive”.

For `CCc1ccc(CCOc2ccc(CC3SC(=O)NC3=O)cc2)nc1` (stereo not drawn), which AC50 [5] is on record?
Its AC50 is 6 µM (active).

Which AC50 [5] does the source give for `Cc1c(C)c2c(c(C)c1O)CCC(C)(COc1ccc(CC3SC(=O)NC3=O)cc1)O2` (stereo not drawn) here?
Its AC50 is 25 µM (active).

And the outcome [6]?
The outcome was “inactive”.

And the outcome [7]?
The outcome was “inactive”.

Which outcome [1] does the source give for `C=Cc1cccc(C)c1` here?
The outcome was “inactive”.

For `CCOc1ccc(NC(N)=O)cc1`, which AC50 [1] is on record?
Its AC50 is 16.6 µM (active).

With `CCCCCCC(C=O)=Cc1ccccc1` as the molecule, how does the outcome [8] read?
The outcome was “inactive”.

With `Cc1ccc([N+](=O)[O-])cc1N` as the molecule, how does the AC50 [5] read?
The AC50 was 14.7 µM (active).

What about the AC50 [8] of the same molecule?
The AC50 was 26.1 µM (active).

Which results are given for `CS(=O)(=O)OCCCCOS(C)(=O)=O`?
outcome [5]: inactive; outcome [8]: inactive

Which AC50 [1] does the source give for `CC=Cc1ccc(OC)c(OC)c1` here?
The AC50 was 17.2 µM (active).

For `CCOC(=O)[C@H](C)Oc1ccc(Oc2nc3ccc(Cl)cc3o2)cc1`, which AC50 [8] is on record?
Its AC50 is 15.9 µM (active).

For `O=NO`, which AC50 [9] is on record?
Its AC50 is 33.9 µM (active).

With `CC=Cc1ccc(O)c(OC)c1` as the molecule, how does the outcome [8] read?
The outcome was “inactive”.

Which AC50 [8] does the source give for `O=c1ccc2ccccc2o1` here?
The AC50 was 13.5 µM (active).

With `OCC(CO)(CBr)CBr` as the molecule, how does the outcome [8] read?
Its outcome is “inactive”.

What about the outcome [10] of the same molecule?
The outcome was “inactive”.

For `CC(=O)CCc1ccc(O)cc1`, which AC50 [1] is on record?
Its AC50 is 17.5 µM (active).

Which outcome [2] does the source give for `c1ccc(Oc2ccccc2)cc1` here?
Its outcome is “inactive”.

For `CN1CCN(Cc2cc(-c3ccc4[nH]c(=O)oc4c3)co2)[C@@H](c2ccc(F)cc2)C1`, which outcome [2] is on record?
Its outcome is “inactive”.

What about the AC50 [8] of the same molecule?
Its AC50 is 10.1 µM (active).

What does the source list for `CCC(C)(C)C1CCC(O)CC1` (stereo not drawn)?
outcome [5]: inactive; outcome [11]: inactive

Which AC50 [8] does the source give for `COC(=O)c1ccc(CNS(C)(=O)=O)cc1S(=O)(=O)NC(=O)Nc1nc(OC)cc(OC)n1` here?
Its AC50 is 35.5 µM (active).

Which outcome [2] does the source give for `CCOC(=O)C1=NOC(c2ccccc2)(c2ccccc2)C1` here?
The outcome was “inactive”.

With `O=C(N[C@@H](Cc1ccccc1)[C@@H](O)C(=O)N1C[C@@H](O)[C@@H](O)C1)c1cc2cc(Cl)ccc2[nH]1` as the molecule, how does the outcome [5] read?
The outcome was “inactive”.

With `NC(=Nc1ccccc1)Nc1ccccc1` as the molecule, how does the outcome [8] read?
Its outcome is “inactive”.

And the AC50 [3]?
Its AC50 is 21.8 µM (active).

Which outcome [2] does the source give for `CCCC(=O)OCCC(C)C` here?
Its outcome is “inactive”.

And the outcome [12]?
The outcome was “inactive”.

For `Cc1ccc2sc3cccc(C)c3c2c1`, which outcome [1] is on record?
The outcome was “inactive”.

Which results are given for `Cn1cnc2c1c(=O)[nH]c(=O)n2C`?
outcome [2]: inactive; AC50 [13]: 15.4 µM (active)

For `CCOC(=O)C(C)Oc1ccc(Oc2nc3ccc(Cl)cc3o2)cc1` (stereo not drawn), which AC50 [8] is on record?
The AC50 was 29.9 µM (active).

Which outcome [5] does the source give for `Cc1ccc(C)c(C)c1` here?
The outcome was “inactive”.

With `S=C(NC1CCCCC1)NC1CCCCC1` as the molecule, how does the AC50 [2] read?
Its AC50 is 17.2 µM (active).

Which AC50 [1] does the source give for `CC(=O)Nc1ccc(C(=O)CCl)cc1` here?
Its AC50 is 5.58 µM (active).

Which results are given for `NC(=O)Cn1c(=O)cc(CCN2CCN(c3nccc4sccc34)CC2)c2ccc(F)cc21`?
outcome [2]: inactive; AC50 [3]: 4.48 µM (active)

Which outcome [2] does the source give for `CC(C)CCCCCCOC(=O)C1CCCCC1C(=O)OCCCCCCC(C)C` (stereo not drawn) here?
Its outcome is “inactive”.

For `O=C1c2ccccc2C(=O)c2c(O)ccc(O)c21`, which AC50 [1] is on record?
The AC50 was 18.3 µM (active).

With `CCCCCCCCCCCC[N+](C)(C)C` as the molecule, how does the outcome [2] read?
The outcome was “inactive”.

What about the AC50 [1] of the same molecule?
The AC50 was 25 µM (active).

And the AC50 [13]?
Its AC50 is 13.3 µM (active).

For `CCCCCCCCCCCCCC[N+](C)(C)C`, which AC50 [2] is on record?
The AC50 was 21.3 µM (active).

And the AC50 [1]?
The AC50 was 31.1 µM (active).

With `CC1=C(/C=C/C(C)=C/C=C/C(C)=C/C(=O)O)C(C)(C)CCC1` as the molecule, how does the outcome [8] read?
Its outcome is “inactive”.

What about the outcome [14] of the same molecule?
Its outcome is “inactive”.
